Assay [1] addresses Vitamin D3 receptor (Homo sapiens) (UniProt P11473). Briefly: qHTS assay for small molecule antagonists of vitamin D receptor signaling (AID 588541; calls by dose curve;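 further: receptor activated by calcitriol during compound treatment; series mostly up to about 77 µM; on the % scale 0 is the no-effect control and ±100 the full control effect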). The procedure, abridged:
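VDR-UAS-bla HEK293T cells (2000/well, 2% charcoal-stripped FBS) were treated with titrated compounds plus 1-alpha,25-dihydroxyvitamin D3 (50 nM or 3 nM final) for 16 h at 37 C. CCF4 beta-lactamase fluorescence was read; Hill fits gave IC50.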

The target is the same in assay [2]. Briefly: qHTS assay for small molecule agonists of vitamin D receptor signaling (AID 588543; calls by dose curve;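 further: 0% = DMSO basal and 100% = reference agonist control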). The procedure, abridged: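 qHTS in agonist mode: compound titrations stimulate a VDR-driven β-lactamase reporter in HEK293T cells over 16 h at 37 °C. Response normalized to 50 nM 1α,25-dihydroxyvitamin D3 = 100%, DMSO = 0%; Hill fitting gives EC50 and maximal response.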

The nature of assay [3]: qHTS assay for small molecule agonists of retinoid X receptor alpha signaling (AID 588544; calls by dose curve;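 on activation: 0% = DMSO basal wells and 100% = reference agonist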). The following applies: HEK293T RXRa-UAS-bla, beta-lactamase reporter, 18 h; 530 nm emission.
The target in assay [4] is Retinoic acid receptor RXR-alpha (Homo sapiens) (UniProt P19793). The description is as above.
In assay [5] the target is Thyroid hormone receptor beta (Homo sapiens) (UniProt P10828). The assay is described as follows: qHTS assay for small molecule agonists of thyroid hormone receptor beta signaling (AID 588545; calls by dose curve). The procedure, abridged: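 Cells (2500/well) were seeded, incubated 4 hrs at 37 C, dosed with a compound series, incubated 18 hrs, loaded with CCF4 dye for 2 hrs at RT, then read for fluorescence. Data were scaled between DMSO (0%) and 10 nM T3 (100%).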

A short description of assay [6]: qHTS assay for small molecule antagonists of retinoid X receptor alpha signaling (AID 588546; active means well fitted inhibition curve with a large enough effect in the signal ratio, with a control signal flat, not every such curve was filed as active; the % refers to the signal ratio;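 further: cells stimulated with 9-cis-retinoic acid as agonist; on the % scale 0 is the no-effect control and ±100 the full control effect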). The following applies: HEK293T RXRa-UAS-bla, beta-lactamase ratio, antagonist mode; measured here: W530 green channel, cytotoxicity proxy. The procedure, abridged:
(§1)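 Beta-lactamase reporter inhibition, read as CCF4 fluorescence ratio (ex 405, em 460/530 nm) after 2 h at RT. HEK293T UAS-bla cells, 2500/well, were stimulated with 9-cis-RA at 500 or 100 nM final alongside test compound for 18 h at 37 C.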

In assay [7] the target is Retinoic acid receptor RXR-alpha (Homo sapiens) (UniProt P19793). Described as above. The following applies: HEK293T RXRa-UAS-bla, beta-lactamase ratio, antagonist mode. The procedure, abridged: as §1
The target in assay [8] is Thyroid hormone receptor beta (Homo sapiens) (UniProt P10828). The assay is described as follows: qHTS assay for small molecule antagonists of thyroid hormone receptor beta signaling (AID 588547; active means well fitted inhibition curve with a large enough effect in the signal ratio, with a control signal flat, not every such curve was filed as active; the % refers to the signal ratio;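 further: cells stimulated with 0.4 nM T3 agonist during compound exposure; series mostly up to about 77 µM; on the % scale 0 is the no-effect control and ±100 the full control effect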). Particulars: TR-UAS-bla HEK293, beta-lactamase ratio, antagonist mode, 18 h. The procedure, abridged:
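TR-UAS-bla GripTite HEK293 cells in 2% charcoal/dextran FBS medium were preincubated 4 h at 37 C, given compound (0.59 nM to 92 uM) plus 0.4 nM T3 (final) for 18 h, then CCF4 for 2 h at RT; Hill fit gave IC50.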

In assay [9] the target is Voltage-gated inwardly rectifying potassium channel KCNH2 (Homo sapiens) (UniProt Q12809). The assay is described as follows: qHTS Assay for Small Molecule Inhibitors of the Human hERG Channel Activity (AID 588834).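 Further: top concentration of the series differs between compounds; on the % scale 0 is the no-effect control and ±100 the full control effect; lower thallium flux fluorescence means stronger hERG block; nearly all actives have a fitted effect of over 50% in size.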 The procedure, abridged: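 Measured: FluxOR fluorescence after thallium stimulation in U2OS cells transduced with hERG by baculovirus. Compounds pre-incubated around 10 min; medium Opti-MEM with 2% FCS. AC50 from Hill equation.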

The nature of assay [10]: qHTS assay for small molecule agonists of the antioxidant response element (ARE) signaling pathway (AID 651741; active means well fitted activation curve with a large enough effect in the signal ratio; the % refers to the signal ratio; further: % of control where 0% means no effect). The procedure, abridged:
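Compounds in DMSO are pinned onto HepG2 ARE-bla cells (2,000/well) that were preincubated 5 h; plates stay 16 h at 37 C, then beta-lactamase activity is detected with LiveBLAzer B/G substrate by fluorescence.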

Assay [11] can be described thus: qHTS assay for small molecule activators of the nuclear factor-kappa B (NF-kB) signaling pathway (AID 651749; active means well fitted activation curve with a large enough effect in the signal ratio; the % refers to the signal ratio; further: series mostly up to about 77 µM; % of control where 0% means no effect). The following applies: NF-kB-bla ME-180 cells, beta-lactamase FRET ratio, 16 h; activation: stronger effect = higher value. The procedure, abridged:
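Screening used 2,000 ME-180 reporter cells per well exposed to pinned compound (23 nL) or DMSO; after 16 hr at 37C, beta-lactamase expression under NF-kB control was assessed through FRET.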

Assay [12] is described as follows: qHTS assay for small molecule disruptors of the mitochondrial membrane potential - 1 hr assay (AID 651754; calls by dose curve; further: on the % scale 0 is the no-effect control and ±100 the full control effect; nearly all actives have a fitted effect of over 35% in size). The procedure, abridged: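 HepG2 cells, attached overnight, were exposed to compound for 1 hr at 37C, then stained 30 min with a potentiometric dye. Ratio of red aggregate (590nm) to green monomer (535nm) fluorescence reports membrane potential; collapse shifts signal toward green.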

The nature of assay [13]: qHTS assay for small molecule disruptors of the mitochondrial membrane potential - 5 hr assay (AID 651755; calls by dose curve; further: on the % scale 0 is the no-effect control and ±100 the full control effect; nearly all actives have a fitted effect of over 40% in size). The procedure, abridged: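 HepG2 cells, attached overnight at 37C, were exposed to compound or DMSO for 5 hr at 37C, 5% CO2. Mito-MPS dye was then added for 30 min, and fluorescence read at 490/535 nm (monomers) and 540/590 nm (aggregates).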
The target in assay [14] is Tumor necrosis factor (Homo sapiens) (UniProt P01375). Briefly: qHTS assay to identify small molecules that stimulate Tumor Necrosis Factor-alpha (TNF-alpha) secretion (AID 651757; active means well fitted curve in the direction sought with a large enough effect in the signal ratio; the % refers to the signal ratio; further: 0% is about no effect). The procedure, abridged: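 THP-1 cells (3000/well) exposed to compounds 17 hrs at 37 C. Secreted TNF-alpha detected by HTRF with cryptate- and XL665-labeled anti-TNF-alpha antibodies after 3 hr at room temperature.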

A short description of assay [15]: qHTS assay for environmental chemicals that activate the Aryl hydrocarbon Receptor (AhR) signaling pathway (AID 651777). Further: % of control where 0% means no effect; nearly all actives have a fitted effect of over 15% in size. The following applies: 1A2-DRE human hepatoma cells, luciferase, 24 h; activation: stronger effect = higher value. The procedure, abridged:
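Quantitative HTS in stably transfected human liver-derived cells whose luciferase gene sits downstream of the CYP1A2 promoter and dioxin response element. After 24 hr exposure at 37 C, One-Glo luminescence was measured.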

The target in assay [16] is Peroxisome proliferator-activated receptor alpha (Homo sapiens) (UniProt Q07869). Briefly: qHTS assay for small molecule agonists of the peroxisome proliferator-activated receptor alpha (PPARalpha) signaling pathway (AID 651778). Further: % of control where 0% means no effect. The following applies: PathHunter PPARalpha complementation, chemiluminescence, 6 h; stronger effect = higher value. The procedure, abridged: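 Cells plated at 2,000/well and held overnight at 37 C, 5% CO2, then compound added by pin tool for 6 hr; after PathHunter detection reagent and 60 min at room temperature, chemiluminescence from enzyme complementation was read.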

In assay [17] the target is Nuclear receptor ROR-gamma (Homo sapiens) (UniProt P51449). The assay is described as follows: qHTS assay for small molecule antagonists of the retinoid-related orphan receptor gamma (ROR-gamma) signaling pathway (AID 651802).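 Further: luciferase reporter luminescence driven by ROR response element; series mostly up to about 92 µM; on the % scale 0 is the no-effect control and ±100 the full control effect; nearly all actives have a fitted effect of over 60% in size.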 The procedure, abridged: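 CHO cells with TET-inducible ROR-gamma and RORE-luciferase reporter, dosed then doxycycline-induced. After 16 h at 37C, One-Glo luminescence read; decreased signal indicates antagonism.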

Assay [18] is described as follows: qHTS assay for small molecule agonists of the antioxidant response element (ARE) signaling pathway measured by Nrf2-dependant transcriptional activity (AID 720636; active means well fitted curve in the direction sought with a large enough effect in the repeat runs; an effect the other way counts as inactive or inconclusive; further: % of control where 0% means no effect). The procedure, abridged: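 Quantitative HTS format in HepG2 cells stably expressing an ARE-luciferase reporter; 16 hr compound treatment at 37 C, luciferase signal detected with ONE-Glo.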
Assay [19] in a line: qHTS assay for small molecule antagonists of the retinoid-related orphan receptor gamma (ROR-gamma) signaling pathway - cell viability counter screen (AID 720652; active means well fitted curve in the direction sought with a large enough effect in the repeat runs; an effect the other way counts as inactive or inconclusive;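 further: series mostly up to about 92 µM; compound exposure lasted 16 hr before ATP read; on the % scale 0 is the no-effect control and ±100 the full control effect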). The procedure, abridged:
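CHO cells carrying TET-inducible ROR and RORE-luciferase reporter, plated 5 hr, then dosed with compound plus doxycycline. After 16 hr at 37 C, viability read as intracellular ATP by CellTiter-Glo luminescence.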

A short description of assay [20]: qHTS assay for small molecule agonists of the antioxidant response element (ARE) signaling pathway measured by Nrf2-dependant transcriptional activity - cell viability counter screen (AID 720653; active means well fitted curve in the direction sought with a large enough effect in the repeat runs; an effect the other way counts as inactive or inconclusive; further: on the % scale 0 is the no-effect control and ±100 the full control effect). The following applies: ARE-bla HepG2 viability, CellTiter-Glo ATP luminescence, 16 h; stronger effect = lower value. The procedure, abridged: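 ARE-bla HepG2 cells (2,000/well) rested 5 hrs at 37C/5% CO2, then exposed to compounds in DMSO for 16 hrs. Viability was read in the same wells as intracellular ATP by luminescence, 30 min at room temperature after reagent addition.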

A short description of assay [21]: qHTS assay for cell viability of HEK293 cells (AID 743288). Further: on the % scale 0 is the no-effect control and ±100 the full control effect; nearly all actives have a fitted effect of over 50% in size. The following applies: ATP luminescence (CellTiter-Glo), 18 h; max response: stronger effect = lower value. The procedure, abridged: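 The Tox21 protocol used parental HEK293 cells treated for 18 h at 37 C with compounds delivered by pintool; ATP-coupled luminescence after 30 min at room temperature gave viability.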

Assay [22] in a line: qHTS assay for cell viability of the p53RE-bla HCT-116 cell line (AID 743292). Further: on the % scale 0 is the no-effect control and ±100 the full control effect; nearly all actives have a fitted effect of over 55% in size. The procedure, abridged:
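Viability of compound-treated p53RE-bla HCT-116 cells is taken from ATP-dependent luciferase luminescence. Treatment lasts 16 h at 37 C after a 5 h settling period; detection follows 30 min at room temperature.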

In assay [23] the target is Nuclear receptor subfamily 1 group I member 2 (Rattus norvegicus) (UniProt Q9R1A7). Briefly: qHTS assay for small molecule activators of the rat pregnane X receptor (rPXR) signaling pathway (AID 651751; call rule not given here; further: 0% is about no effect). Particulars: rPXR reporter cells, luciferase (One-Glo), 24 h.
The nature of assay [24]: qHTS assay for small molecule activators of the human pregnane X receptor (PXR) signaling pathway (AID 720659; call rule not given here; further: 0% is about no effect).

Values joined by “and” are separate entries in the source; they are usually repeats but may differ in a detail not shown here. Equal entries are not always repeated. Inconclusive results are not listed. Active and inactive are the calls of the source. Unless noted, the call rests on the fitted dose curve; in most records, active means well fitted curve in the direction sought with a large enough effect; inconclusive means small, poorly fitted or top-dose-only effect, or another doubt; inactive means no such curve, though single readings can be large; an effect the other way counts as inactive or inconclusive.

Sequence of Thyroid hormone receptor beta (Homo sapiens) (P10828 whole entry, looked up): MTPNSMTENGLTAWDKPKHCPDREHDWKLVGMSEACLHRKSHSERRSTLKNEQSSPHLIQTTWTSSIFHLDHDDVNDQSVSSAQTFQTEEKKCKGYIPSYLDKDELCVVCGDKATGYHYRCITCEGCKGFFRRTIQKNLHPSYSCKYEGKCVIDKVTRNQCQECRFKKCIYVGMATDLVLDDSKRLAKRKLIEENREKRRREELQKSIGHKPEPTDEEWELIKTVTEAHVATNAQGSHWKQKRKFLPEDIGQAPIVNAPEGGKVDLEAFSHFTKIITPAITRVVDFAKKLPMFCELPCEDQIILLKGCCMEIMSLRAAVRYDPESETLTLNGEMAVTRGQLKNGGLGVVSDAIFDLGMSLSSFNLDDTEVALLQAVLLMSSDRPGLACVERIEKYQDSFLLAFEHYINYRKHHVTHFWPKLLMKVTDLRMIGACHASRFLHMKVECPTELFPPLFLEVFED
Sequence of Vitamin D3 receptor (Homo sapiens) (P11473 whole entry, looked up): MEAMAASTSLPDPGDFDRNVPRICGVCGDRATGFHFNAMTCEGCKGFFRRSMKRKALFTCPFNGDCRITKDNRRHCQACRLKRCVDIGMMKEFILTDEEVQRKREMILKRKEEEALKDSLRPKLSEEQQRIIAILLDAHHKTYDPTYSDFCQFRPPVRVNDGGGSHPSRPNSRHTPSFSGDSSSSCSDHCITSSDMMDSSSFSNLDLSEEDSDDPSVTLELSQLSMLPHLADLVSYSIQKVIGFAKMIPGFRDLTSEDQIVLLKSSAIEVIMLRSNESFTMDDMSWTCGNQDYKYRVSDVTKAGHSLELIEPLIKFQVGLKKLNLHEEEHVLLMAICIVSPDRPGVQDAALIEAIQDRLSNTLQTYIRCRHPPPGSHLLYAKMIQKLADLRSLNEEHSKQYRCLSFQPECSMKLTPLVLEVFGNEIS
Sequence of Retinoic acid receptor RXR-alpha (Homo sapiens) (P19793 whole entry, looked up): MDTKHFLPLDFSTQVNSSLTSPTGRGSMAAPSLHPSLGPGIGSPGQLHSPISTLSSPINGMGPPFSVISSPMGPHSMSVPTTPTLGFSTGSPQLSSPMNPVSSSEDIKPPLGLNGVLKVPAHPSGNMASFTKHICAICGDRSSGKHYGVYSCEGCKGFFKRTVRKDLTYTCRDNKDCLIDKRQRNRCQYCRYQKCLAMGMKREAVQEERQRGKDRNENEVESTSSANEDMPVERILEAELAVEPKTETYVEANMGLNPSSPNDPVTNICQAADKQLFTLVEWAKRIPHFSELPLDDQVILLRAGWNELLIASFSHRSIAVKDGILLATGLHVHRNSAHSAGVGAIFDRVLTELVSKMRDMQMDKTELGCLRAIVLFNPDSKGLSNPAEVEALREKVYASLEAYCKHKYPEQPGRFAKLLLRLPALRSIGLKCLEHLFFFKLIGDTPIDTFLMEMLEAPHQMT
Sequence of Peroxisome proliferator-activated receptor alpha (Homo sapiens) (Q07869 whole entry, looked up): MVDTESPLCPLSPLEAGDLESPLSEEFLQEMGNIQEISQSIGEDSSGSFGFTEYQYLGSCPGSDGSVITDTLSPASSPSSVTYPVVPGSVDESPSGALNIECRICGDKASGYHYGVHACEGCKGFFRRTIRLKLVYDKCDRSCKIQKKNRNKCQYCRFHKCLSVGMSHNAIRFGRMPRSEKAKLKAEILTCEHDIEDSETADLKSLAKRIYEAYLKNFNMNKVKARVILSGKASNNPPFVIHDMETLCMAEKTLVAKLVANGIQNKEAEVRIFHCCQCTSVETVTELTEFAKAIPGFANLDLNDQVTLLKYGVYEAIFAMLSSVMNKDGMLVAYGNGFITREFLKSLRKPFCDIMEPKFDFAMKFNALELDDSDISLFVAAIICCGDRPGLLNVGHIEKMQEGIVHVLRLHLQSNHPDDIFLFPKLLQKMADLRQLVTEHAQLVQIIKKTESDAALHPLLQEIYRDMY
Sequence of Nuclear receptor subfamily 1 group I member 2 (Rattus norvegicus) (Q9R1A7 whole entry, looked up): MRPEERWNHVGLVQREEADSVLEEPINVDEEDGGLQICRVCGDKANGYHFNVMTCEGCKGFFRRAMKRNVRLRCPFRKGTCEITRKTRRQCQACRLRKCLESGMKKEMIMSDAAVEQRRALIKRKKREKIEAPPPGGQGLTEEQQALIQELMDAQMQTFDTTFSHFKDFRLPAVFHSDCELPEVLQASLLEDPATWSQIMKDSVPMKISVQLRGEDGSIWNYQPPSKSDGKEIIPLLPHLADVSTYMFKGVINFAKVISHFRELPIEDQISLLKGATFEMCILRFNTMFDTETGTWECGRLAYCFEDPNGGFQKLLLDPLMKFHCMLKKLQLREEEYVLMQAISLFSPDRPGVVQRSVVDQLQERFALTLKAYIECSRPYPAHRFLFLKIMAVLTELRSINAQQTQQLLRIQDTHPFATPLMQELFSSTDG
Sequence of Voltage-gated inwardly rectifying potassium channel KCNH2 (Homo sapiens) (Q12809 whole entry, looked up): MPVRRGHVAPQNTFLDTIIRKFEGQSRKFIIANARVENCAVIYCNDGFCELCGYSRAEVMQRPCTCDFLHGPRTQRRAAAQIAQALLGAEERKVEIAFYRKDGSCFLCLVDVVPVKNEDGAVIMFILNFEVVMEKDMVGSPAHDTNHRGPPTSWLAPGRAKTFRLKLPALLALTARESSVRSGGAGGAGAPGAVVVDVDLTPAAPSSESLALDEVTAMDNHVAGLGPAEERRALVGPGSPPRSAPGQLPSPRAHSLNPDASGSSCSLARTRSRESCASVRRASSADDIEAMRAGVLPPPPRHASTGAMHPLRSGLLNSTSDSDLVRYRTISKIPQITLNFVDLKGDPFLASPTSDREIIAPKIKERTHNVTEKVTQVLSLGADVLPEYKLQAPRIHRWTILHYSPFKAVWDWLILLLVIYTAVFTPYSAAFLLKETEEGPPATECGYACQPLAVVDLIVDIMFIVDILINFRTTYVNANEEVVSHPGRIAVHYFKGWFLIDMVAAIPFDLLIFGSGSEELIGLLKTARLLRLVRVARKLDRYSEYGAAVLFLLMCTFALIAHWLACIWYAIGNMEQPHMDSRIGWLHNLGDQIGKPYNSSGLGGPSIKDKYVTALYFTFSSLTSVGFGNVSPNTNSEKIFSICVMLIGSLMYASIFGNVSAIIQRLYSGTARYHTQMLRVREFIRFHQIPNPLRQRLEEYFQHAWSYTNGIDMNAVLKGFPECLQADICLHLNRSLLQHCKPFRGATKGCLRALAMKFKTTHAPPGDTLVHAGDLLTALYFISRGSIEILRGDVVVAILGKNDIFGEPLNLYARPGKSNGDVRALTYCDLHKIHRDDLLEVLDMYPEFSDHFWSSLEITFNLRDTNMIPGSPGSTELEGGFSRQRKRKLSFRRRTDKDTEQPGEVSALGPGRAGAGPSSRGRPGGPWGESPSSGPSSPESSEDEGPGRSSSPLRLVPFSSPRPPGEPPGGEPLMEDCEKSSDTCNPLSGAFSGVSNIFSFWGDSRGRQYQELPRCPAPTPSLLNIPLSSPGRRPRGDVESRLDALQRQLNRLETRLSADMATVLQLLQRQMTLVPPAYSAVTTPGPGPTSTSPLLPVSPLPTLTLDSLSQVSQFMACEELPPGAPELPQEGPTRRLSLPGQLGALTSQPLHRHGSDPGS
Sequence of Nuclear receptor ROR-gamma (Homo sapiens) (P51449 whole entry, looked up): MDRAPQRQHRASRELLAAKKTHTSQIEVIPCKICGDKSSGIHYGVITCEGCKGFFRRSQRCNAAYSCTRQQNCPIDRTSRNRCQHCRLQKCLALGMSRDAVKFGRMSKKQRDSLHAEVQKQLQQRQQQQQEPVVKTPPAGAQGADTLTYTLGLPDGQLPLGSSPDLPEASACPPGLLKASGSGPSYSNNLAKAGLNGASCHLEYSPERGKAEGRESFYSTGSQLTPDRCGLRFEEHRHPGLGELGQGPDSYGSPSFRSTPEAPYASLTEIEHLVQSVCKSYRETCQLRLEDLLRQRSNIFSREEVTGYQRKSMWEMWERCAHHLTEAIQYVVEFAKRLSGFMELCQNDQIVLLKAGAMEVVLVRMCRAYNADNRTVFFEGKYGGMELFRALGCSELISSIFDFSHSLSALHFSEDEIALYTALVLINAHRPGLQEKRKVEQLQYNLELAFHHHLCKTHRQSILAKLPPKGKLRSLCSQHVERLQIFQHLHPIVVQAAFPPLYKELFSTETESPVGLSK
Sequence of Tumor necrosis factor (Homo sapiens) (P01375 whole entry, looked up): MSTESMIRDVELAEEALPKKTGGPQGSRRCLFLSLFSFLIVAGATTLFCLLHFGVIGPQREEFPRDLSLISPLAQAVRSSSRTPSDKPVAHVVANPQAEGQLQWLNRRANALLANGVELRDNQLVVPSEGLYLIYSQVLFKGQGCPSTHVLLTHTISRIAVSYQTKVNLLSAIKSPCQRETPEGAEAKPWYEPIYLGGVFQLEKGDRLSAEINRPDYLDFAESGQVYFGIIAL

Take `Cc1ccc([N+](=O)[O-])cc1C`: the compound was called inactive in assay [1], in [2], in [5], in [14], in assay [18] and in assay [24]. Also, the max response in [3] is -11.5%; in assay [6], -4.65% and -9.04%; in assay [7], 17.5% (inactive) and -26.4% (inactive); in assay [16] it was -4.21% (inactive) and -1.01% (inactive); in assay [20], 4.05% (inactive) and -7% (inactive); in assay [21] it was -0.535% (inactive) and -15% (inactive). The max response in [23] was 1.14% (inactive) and -0.13% (inactive). Moreover, the Potency result in assay [4], in assay [9], in assay [10], in assay [12], in assay [13] and in [17] was “inactive” throughout. Moreover, the Potency entry in assay [19] and in assay [22] was “inactive” each time. The activity change % (negative = inhibition) in [8] is 13% (inactive) and 10.3% (inactive). Further, the activation in assay [11] was 0.21% (inactive) and 0.188% (inactive); in [15], -0.487% (inactive) and 1.08% (inactive).

The values are drawn from PubChem BioAssay (NCATS).
